Screening results as filed in PubChem.
Only a selection was taken, and hits are over-represented in it overall.
KDM5B inhibitor: Primary screen for KDM5B Histone Demethylases FDH-coupled qHTS; KDM5B demethylase, FDH-coupled NADH fluorescence (FDH is formaldehyde dehydrogenase); Potency, µM (series often up to 57.7 µM), hits mostly inhibitors; 220,000 compounds, 2.6% hits; Lysine-specific demethylase 5B (Homo sapiens), Q9UGL1; active = well fitted inhibition curve with a large enough effect; also: 0% is about no effect; nearly all actives have a fitted effect of over 70% in size
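qHTS format, multiple compound concentrations. Buffer 50 mM HEPES pH 7.5/0.01% Tween-20; 200 nM KDM5BΔAP final; 10 min compound preincubation; substrate-mix levels 12.5 µM peptide, 25 µM α-KG, 0.25 mM NAD⁺; 30 min RT; ΔRFU.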
* = called active by the depositor; i = inactive; ! = not confirmed by another sample. Potency is read from the fitted curve at half-maximal effect.

SMILES	KDM5B inhibitor
S=C(NCc1ccc(Cl)cc1)Nc1ccc(Cl)c(Cl)c1	i
COCCNC(=O)C1CCCN(C(=O)c2cc3ccccc3[nH]2)C1 (stereo not given)	i
O=C(O)CCC(=O)Nc1ccc2[nH]cc(C(C(=O)O)N3CCN(c4ccccc4)CC3)c2c1 (stereo not given)	i
CCn1c(=O)c2ccnn2c2ccc(C(=O)N3CCN(c4ccccc4)CC3)cc21	i
COc1ccc(S(=O)(=O)N2C[C@@H]3C[C@H](C2)c2ccc(-c4cccc(C(F)(F)F)c4)c(=O)n2C3)cc1	32µM*
O=C(O)c1ccc(C2CCCN(C(=O)c3cccc(N4CCOCC4)c3)C2)cc1 (stereo not given)	i
CCOc1ccc2ncc(C#N)c(Nc3cc(OC)c(OC)c(OC)c3)c2c1	i
O=C1COc2ccc(-c3ccc4c(c3)OCO4)nc2CN1Cc1ccc(C(F)(F)F)cc1	32µM*
COc1ccccc1-c1[nH]nc2ncc(C(=O)N3CCNC(=O)C3)nc12	i
COc1ccc(C(=O)N2CCC[C@H]2c2nc(-c3ccc(OC)c(OC)c3)no2)c(C)c1	28µM*
O=C(CCc1ncc(-c2ccccc2F)o1)NCCN1CCOCC1	i
Cc1ncsc1C(=O)NCc1ccc(N2CCC(C)CC2)nc1	i
CCCC(=O)N1CCC(Oc2cnc3c(ccn3-c3cncnc3)c2)CC1	i
O=C(CCC1CCN(C(=O)c2ccccc2)CC1)N1CCOCC1	i
Cc1noc(C)c1[S+](=O)([O-])N1CCC2(CC1)CNC(=O)c1ccccc1O2	i
CCc1nnc(CN2CCC(C(=O)Nc3cccc(-c4ccco4)c3)CC2)o1	i
CC1=C[C@@H](CO)[C@H](C(C)C)C[C@H]1Cc1nnc(-c2ccncc2)o1	i
N#Cc1ccc(C(=O)N2CCC3(CC2)NC(=O)N(Cc2ccccc2Cl)C3=O)cc1	i
Cc1ccc2c(n1)N(C)[C@H](CO)CCN(Cc1ccc(OC(F)(F)F)cc1)C2	i
COc1cccc(CC(=O)NCc2cc(N3CCOCC3)ncn2)c1	i
CCC(C)Nc1ccc2nncn2n1 (stereo not given)	28µM*
COc1ccc(C(=O)NCCn2cccc2-c2nc(-c3ccccc3)no2)cc1F	i
COC1CCC12CCN(C(=O)c1ccco1)CC2 (stereo not given)	i
Cn1ncc(N2CCC(CNC(=O)c3cccc(CO)n3)C2)cc1=O (stereo not given)	i
COc1ccccc1C(C)NC(=O)Cc1csc2nc(-c3ccc(F)cc3)cn12 (stereo not given)	i
SMILES	KDM5B inhibitor
O=C(Cn1c(=O)[nH]c2c(-c3ccccc3F)c[nH]c2c1=O)NCc1cccnc1	i
COc1cccc(C(=O)Oc2ccc(C)c(C)c2)c1	i
CN(C)C(=O)c1cccnc1-c1ccc(S(C)(=O)=O)cc1	i
COc1ccc(NC(=O)C2CC(=O)N(c3n[nH]c4cccc(F)c34)C2)cc1 (stereo not given)	25µM*
O=C(O)CCc1conc1-c1cccc(F)c1	i
COc1ccccc1N1CCN(CC(=O)Nc2ncc3c(n2)CC(C)CC3=O)CC1 (stereo not given)	i
CC(=O)c1cc(F)ccc1Oc1nc(C)nc2sc3c(c12)CCC3	i
O=C(O)c1ccnc(-c2ccnc(NCCN3CCCCC3=O)n2)c1	22µM*
CS(=O)(=O)N1CCN(C(=O)C2CC(=O)N(c3n[nH]c4cccc(F)c34)C2)CC1 (stereo not given)	i
CC(=O)c1cc(F)c(N2CCN(C(=O)c3cccc(F)c3)CC2)cc1C	i
CCCNC(=O)N(C1CCOCC1)C1CCN(S(=O)(=O)c2cc(F)ccc2C)CC1	i
CCc1nc(C)sc1C(=O)N1C[C@@H](C(=O)O)[C@H](c2cccc(OC)c2)C1	i
CCc1ccccc1NC(=O)c1nc2nc(C)cc(C(F)F)n2n1	i
Cc1ccc(C)c(CSc2nc3nc[nH]c3c(=O)[nH]2)c1	i
CC(C)C(=O)NC(=S)Nc1ccc(NC(=O)c2cccc(Cl)c2)cc1	i
Cc1oc(-c2ccno2)cc1S(=O)(=O)Nc1cccc2ccccc12	i
Cc1ccc2nc([C@H]3CCN(Cc4ccc(C(F)(F)F)cc4)C3)[nH]c2c1	i
Cn1cccc1C(=O)N1CC(Oc2cccc(-c3nc(-c4ccccc4)no3)c2)C1	32µM*
CCCn1cc2c3c(cccc31)CN(C(=O)COc1ccccc1)CC2	32µM*
O=C(Nc1ccc(Cl)nc1)c1cccn2nccc12	35µM*
COc1cccc(Nc2ncc3c(n2)C(C)(C(=O)N2CC[S+](=O)([O-])CC2)CC3)c1 (stereo not given)	i
COC1CCOC2(CCN(C(=O)c3ccco3)CC2)C1 (stereo not given)	i
COc1ccc(C2Cn3nnc(-c4nc(-c5cccc(F)c5)no4)c3CO2)cc1 (stereo not given)	i
Cc1ccc(NC(=O)Nc2ccc(C)n(CC(=O)Nc3ccc(C)cc3C)c2=O)cc1	i
Cc1nc(CN2CC3(CCN(C)C3)c3cc(C(=O)NCc4ccccc4)ccc32)cs1 (stereo not given)	35µM*
SMILES	KDM5B inhibitor
O=C(Cc1n[nH]c(=O)c2ccccc12)Nc1nc2c(s1)CCCC2	i
Cc1c(Cl)cccc1NC(=S)NCCc1ccccc1	i
O=C(CCNc1c(-c2cccc(F)c2)nc2cnccn12)NCc1ccccc1F	28µM*
Cc1cc(-c2cnc3[nH]cc(CC(=O)NCc4cccnc4)c3c2)ccn1	i
CC(C)NC(=O)C1CCc2nnc(-c3ccc(Cl)nc3)n21 (stereo not given)	i
CCC(C)NC(=O)CCc1ccc(C#N)cc1 (stereo not given)	i
COc1ccc(-c2ccnc3c(-c4ccc(F)cc4)c(C)nn23)cc1OC	i
COc1cc(-c2onc(C)c2C(=O)NCCCSC)cc(OC)c1OC	32µM*
O=C(Nc1nc(-c2ccccn2)cs1)C1CC(=O)N(c2ccccc2Cl)C1 (stereo not given)	i
O=[N+]([O-])c1cccc2nc(/C=C/c3cccc(C(F)(F)F)c3)ccc12	i
N#Cc1cccc(C(=O)NC2CCCN(Cc3ccccc3)C2)c1 (stereo not given)	i
N#Cc1ccccc1-c1ccc(CN2CCCC2)cc1	i
O=C(Nc1ccc(Cl)cc1)c1nc2c(o1)CCN(Cc1ccc3cn[nH]c3c1)CC2	35µM*
COc1ccc(CN(C(=O)c2cc(=O)c3ccc(C)cc3o2)C2CCS(=O)(=O)C2)cc1 (stereo not given)	i
COc1ccc(N2CCN(C(=O)CCC[C@@H]3[C@H]4CCCN5CCC[C@@H](CN3C(C)=O)[C@@H]45)CC2)cc1	i
O=C(NC1CC1)c1cc(C2CC2)nc2c1c(C1CCCN1)nn2-c1ccccc1 (stereo not given)	i
O=C(Cn1ccn2nc3c(c2c1=O)CCCC3)NCc1cccs1	20µM*
CCc1nc2ccccc2c(NC(=O)CN2CCN(c3ccccc3)CC2)c1C	i
Cc1ccc(N=c2scc(-c3ccccc3)n2-c2ccc(C)cc2)cc1	i
CCn1c(CO)nnc1C1CC(NC(=O)c2nc(-c3ccccc3)[nH]c2C)C1 (stereo not given)	i
O=C(N[C@H](c1cccs1)C1CC(O)C1)c1ccc(N2CCOCC2)cc1 (stereo not given in full)	i
Cn1ncc2c(C(=O)N3CCC(C#N)CC3)cc(-c3cc(Cl)cc(Cl)c3)nc21	i
